# Reference: the supplement of paper PMC10849652
# Of roughly 8,800 targets only a part is listed; those with a hit were picked by preference. About 0.5% of all pairs of compound and target were hits. A number with no mark means an inactive call.
# What was measured:
# Test in all cases: log2 fold change, soluble protein after heating vs DMSO (PISA); higher = thermal stabilisation; K562 lysate, 10 uM; active = over 0.2 and 3.5 SD of the protein, either way, in both replicates (recomputed)
# erlotinib = compound: C#Cc1cccc(Nc2ncnc3cc(OCCOC)c(OCCOC)cc23)c1 [erlotinib]
# Outline: (§1)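 Soluble protein was defined as the supernatant remaining after 21,000xg for 90 min, following pooling of heated aliquots and adjustment to 0.5% NP-40 at 4°C. Before that, crude K562 extract at 1 mg/mL protein in PBS pH 7.4 with 1 mM MgCl2 was treated with 10 μM compound for 30 min and heated for 3 min across 48°C-58°C. Quantification used TMTpro 16plex LC-MS/MS with channel sums equalised, and values are log-two fold changes in thermal stability relative to solvent controls from duplicates.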
# [1] = compound: C/C(=N\NC(=O)C1=CC(=CC=C1)S(=O)(=O)N2CCOCC2)/C3=C(C=CC(=C3)Cl)O
# Outline: as §1
# [2] = compound: C1=CC(=CC=C1C2=NC3=C(N2)C=C(C=C3)C(=O)N)OC4=CC=C(C=C4)Cl
# Outline: as §1
# [3] = compound: C1=CC2=C(C=CC(=C2)/C=C\3/C(=O)NC(=NCC4=CC=CS4)S3)N=C1
# Outline: as §1
# [4] = compound: C1=CC2=NC=CN=C2C=C1/C=C/3\C(=O)NC(=O)S3
# Outline: as §1
# [5] = compound: C1=CC=C(C=C1)C2=NC(=C(N2)C3=CC=NC=C3)C4=CC(=C(C=C4)Cl)O
# Outline: as §1
# [6] = compound: C1=CC=C2C(=C1)C3=NNC4=CC=CC(=C43)C2=O
# Outline: as §1
# [7] = compound: C1CCN(C1)C(=O)NC2=CC=CC(=C2)NC3=NC=C(C(=N3)NCCC4=CN=CN4)Br
# Outline: as §1
# [8] = compound: C1CN(CCC1(CC2=CC=C(C=C2)Cl)N)C3=NC=NC4=C3C=CN4
# Outline: as §1
# IRAK-1-4 Inhibitor I = compound: C1COCCN1CCN2C3=CC=CC=C3N=C2NC(=O)C4=CC(=CC=C4)[N+](=O)[O-] [IRAK-1-4 Inhibitor I]
# Outline: as §1
# Chain of UniProt Q8IYU2 (Q8IYU2 whole entry, looked up): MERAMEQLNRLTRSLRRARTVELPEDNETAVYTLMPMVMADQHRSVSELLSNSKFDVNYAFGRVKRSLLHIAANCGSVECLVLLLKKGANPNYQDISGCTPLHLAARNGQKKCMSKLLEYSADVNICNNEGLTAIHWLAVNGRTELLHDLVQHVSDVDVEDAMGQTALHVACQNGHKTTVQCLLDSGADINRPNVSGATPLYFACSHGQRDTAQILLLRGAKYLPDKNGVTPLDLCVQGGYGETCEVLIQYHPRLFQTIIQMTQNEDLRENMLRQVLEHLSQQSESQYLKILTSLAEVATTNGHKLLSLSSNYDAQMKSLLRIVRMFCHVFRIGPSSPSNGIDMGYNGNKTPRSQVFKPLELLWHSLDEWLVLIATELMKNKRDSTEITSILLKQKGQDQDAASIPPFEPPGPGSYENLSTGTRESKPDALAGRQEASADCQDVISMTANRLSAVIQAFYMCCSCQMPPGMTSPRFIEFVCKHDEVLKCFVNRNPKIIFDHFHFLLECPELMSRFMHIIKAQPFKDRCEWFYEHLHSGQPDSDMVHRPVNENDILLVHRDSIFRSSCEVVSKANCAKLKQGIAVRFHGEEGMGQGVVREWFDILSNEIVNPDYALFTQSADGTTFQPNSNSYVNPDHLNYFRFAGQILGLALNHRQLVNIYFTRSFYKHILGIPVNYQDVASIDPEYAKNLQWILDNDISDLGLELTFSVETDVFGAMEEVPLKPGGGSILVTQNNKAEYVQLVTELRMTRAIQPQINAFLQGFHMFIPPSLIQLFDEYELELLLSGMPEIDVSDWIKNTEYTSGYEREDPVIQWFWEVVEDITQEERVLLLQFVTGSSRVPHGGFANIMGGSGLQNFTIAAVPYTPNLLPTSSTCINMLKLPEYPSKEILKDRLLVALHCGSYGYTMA
# Chain of UniProt O43824 (O43824 whole entry, looked up): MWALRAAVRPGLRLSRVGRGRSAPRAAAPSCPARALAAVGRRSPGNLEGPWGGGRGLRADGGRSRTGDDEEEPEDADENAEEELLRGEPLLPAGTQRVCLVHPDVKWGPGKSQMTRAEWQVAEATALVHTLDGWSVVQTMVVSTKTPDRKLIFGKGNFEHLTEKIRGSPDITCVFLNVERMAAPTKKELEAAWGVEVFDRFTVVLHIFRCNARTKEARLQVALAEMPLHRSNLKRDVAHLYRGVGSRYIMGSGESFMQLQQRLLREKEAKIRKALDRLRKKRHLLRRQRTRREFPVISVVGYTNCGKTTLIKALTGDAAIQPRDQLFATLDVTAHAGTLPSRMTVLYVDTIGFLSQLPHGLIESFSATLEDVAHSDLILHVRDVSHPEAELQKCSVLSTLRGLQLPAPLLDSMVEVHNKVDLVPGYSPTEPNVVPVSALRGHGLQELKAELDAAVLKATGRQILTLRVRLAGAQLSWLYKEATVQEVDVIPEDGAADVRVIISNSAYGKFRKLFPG
# Chain of UniProt P22692 (P22692 whole entry, looked up): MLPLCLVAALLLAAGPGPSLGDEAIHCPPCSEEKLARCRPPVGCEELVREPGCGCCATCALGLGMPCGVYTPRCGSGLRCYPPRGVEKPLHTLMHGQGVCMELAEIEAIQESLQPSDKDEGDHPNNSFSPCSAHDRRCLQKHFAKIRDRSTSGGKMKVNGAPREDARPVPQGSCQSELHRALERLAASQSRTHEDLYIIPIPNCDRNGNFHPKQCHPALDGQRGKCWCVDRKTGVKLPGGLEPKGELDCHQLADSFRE
# Chain of UniProt Q1KMD3 (Q1KMD3 whole entry, looked up): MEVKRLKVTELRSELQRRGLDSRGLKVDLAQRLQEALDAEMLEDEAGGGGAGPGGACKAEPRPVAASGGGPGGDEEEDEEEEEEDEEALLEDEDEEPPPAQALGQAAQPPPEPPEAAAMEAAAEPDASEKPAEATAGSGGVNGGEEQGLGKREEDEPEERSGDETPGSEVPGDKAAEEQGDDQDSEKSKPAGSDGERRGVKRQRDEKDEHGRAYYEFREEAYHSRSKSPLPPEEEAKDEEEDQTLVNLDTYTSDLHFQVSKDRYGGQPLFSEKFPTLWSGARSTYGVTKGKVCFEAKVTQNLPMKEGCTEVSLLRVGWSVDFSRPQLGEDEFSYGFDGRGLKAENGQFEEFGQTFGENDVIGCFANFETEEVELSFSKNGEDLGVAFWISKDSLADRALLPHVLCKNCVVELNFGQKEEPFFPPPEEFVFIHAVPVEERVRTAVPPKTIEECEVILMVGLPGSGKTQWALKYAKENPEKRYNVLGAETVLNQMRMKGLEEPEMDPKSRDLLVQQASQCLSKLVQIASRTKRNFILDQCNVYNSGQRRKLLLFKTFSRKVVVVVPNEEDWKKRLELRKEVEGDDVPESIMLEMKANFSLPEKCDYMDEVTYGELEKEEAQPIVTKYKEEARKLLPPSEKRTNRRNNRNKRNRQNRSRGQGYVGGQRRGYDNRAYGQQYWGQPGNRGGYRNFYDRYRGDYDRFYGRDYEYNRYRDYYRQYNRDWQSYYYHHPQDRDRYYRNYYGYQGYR
# Chain of UniProt Q9P2P5 (Q9P2P5 whole entry, looked up): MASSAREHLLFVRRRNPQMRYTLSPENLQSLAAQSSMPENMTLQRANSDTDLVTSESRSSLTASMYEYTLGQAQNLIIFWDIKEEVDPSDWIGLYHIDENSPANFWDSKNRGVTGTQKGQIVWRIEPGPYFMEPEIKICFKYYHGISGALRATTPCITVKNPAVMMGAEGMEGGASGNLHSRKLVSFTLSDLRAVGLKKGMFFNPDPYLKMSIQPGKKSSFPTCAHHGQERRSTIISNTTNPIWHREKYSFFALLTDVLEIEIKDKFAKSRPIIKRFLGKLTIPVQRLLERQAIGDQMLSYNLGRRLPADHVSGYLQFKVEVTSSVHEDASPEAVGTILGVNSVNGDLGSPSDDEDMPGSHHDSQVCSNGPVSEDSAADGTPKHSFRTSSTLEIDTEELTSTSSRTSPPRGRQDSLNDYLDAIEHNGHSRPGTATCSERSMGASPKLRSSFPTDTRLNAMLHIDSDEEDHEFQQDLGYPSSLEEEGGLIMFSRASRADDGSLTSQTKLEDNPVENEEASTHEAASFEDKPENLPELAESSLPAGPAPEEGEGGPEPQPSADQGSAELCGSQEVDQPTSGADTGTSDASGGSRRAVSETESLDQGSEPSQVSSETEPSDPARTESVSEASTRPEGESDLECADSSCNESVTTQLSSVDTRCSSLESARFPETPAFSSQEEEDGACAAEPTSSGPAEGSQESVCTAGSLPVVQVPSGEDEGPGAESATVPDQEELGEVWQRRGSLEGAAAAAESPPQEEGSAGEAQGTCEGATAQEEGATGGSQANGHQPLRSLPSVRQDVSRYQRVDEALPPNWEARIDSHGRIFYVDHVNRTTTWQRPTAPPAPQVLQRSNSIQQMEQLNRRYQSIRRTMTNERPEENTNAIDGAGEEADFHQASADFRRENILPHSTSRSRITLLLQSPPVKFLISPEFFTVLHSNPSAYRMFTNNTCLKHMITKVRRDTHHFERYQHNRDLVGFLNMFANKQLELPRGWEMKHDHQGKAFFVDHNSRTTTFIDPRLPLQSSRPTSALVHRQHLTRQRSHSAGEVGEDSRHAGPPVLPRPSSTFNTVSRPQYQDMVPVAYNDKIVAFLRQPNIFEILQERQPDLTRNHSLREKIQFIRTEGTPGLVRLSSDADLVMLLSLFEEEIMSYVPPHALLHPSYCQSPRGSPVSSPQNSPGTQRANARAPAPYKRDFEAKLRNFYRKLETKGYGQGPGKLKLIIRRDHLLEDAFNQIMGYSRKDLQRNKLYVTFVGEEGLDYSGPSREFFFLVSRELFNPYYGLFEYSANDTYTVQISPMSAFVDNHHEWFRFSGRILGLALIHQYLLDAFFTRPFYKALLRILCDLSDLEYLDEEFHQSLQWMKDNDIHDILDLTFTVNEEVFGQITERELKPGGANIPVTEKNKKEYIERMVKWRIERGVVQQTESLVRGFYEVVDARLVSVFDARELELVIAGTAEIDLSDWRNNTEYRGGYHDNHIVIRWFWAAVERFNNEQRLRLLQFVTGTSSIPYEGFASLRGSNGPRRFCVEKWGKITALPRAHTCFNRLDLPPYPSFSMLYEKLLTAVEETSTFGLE
# Chain of UniProt Q6ICG6 (Q6ICG6 whole entry, looked up): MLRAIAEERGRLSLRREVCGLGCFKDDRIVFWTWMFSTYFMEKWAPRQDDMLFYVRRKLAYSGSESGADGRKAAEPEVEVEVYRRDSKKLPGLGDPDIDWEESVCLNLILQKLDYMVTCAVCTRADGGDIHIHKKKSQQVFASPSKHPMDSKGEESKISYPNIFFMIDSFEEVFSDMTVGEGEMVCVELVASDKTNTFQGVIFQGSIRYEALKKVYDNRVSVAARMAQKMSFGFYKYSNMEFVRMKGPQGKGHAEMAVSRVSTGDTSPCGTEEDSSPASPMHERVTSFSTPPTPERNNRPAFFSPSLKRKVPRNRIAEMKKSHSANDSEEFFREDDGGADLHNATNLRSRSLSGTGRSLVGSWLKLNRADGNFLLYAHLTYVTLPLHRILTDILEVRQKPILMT
# Chain of UniProt Q9H9Y4 (Q9H9Y4 whole entry, looked up): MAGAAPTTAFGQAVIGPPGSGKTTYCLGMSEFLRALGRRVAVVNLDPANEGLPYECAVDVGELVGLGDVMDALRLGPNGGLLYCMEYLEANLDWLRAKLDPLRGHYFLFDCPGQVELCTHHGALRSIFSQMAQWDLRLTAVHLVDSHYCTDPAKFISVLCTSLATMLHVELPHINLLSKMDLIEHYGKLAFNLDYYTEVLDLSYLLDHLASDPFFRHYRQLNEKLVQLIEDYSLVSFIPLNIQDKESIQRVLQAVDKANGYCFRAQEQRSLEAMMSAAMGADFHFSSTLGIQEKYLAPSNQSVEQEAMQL
# Chain of UniProt P17096 (P17096 whole entry, looked up): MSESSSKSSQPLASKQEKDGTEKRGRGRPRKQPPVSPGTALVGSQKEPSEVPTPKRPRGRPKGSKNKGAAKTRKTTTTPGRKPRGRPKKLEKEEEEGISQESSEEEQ
Target,log2 fold change (erlotinib),log2 fold change [1],log2 fold change [2],log2 fold change [3],log2 fold change [4],log2 fold change [5],log2 fold change [6],log2 fold change [7],log2 fold change [8],log2 fold change (IRAK-1-4 Inhibitor I)
IRF2BP1 (UniProt Q8IU81),-0.024,-0.114,0.022,-0.016,0.021,-0.039,-0.021,-0.057,0.006,-0.018
GORASP1 (UniProt Q9BQQ3),-0.081,-0.026,-0.019,0.05,,0.01,-0.057,0.049,0.018,-0.023
KATNBL1 (UniProt Q9H079),-0.012,0.009,-0.02,0.064,,,-0.001,0.045,-0.687 (active),
IGFBP4 (UniProt P22692),0.06,,0.025,,0.218,-0.033,,,,0.016
HMGA1 isoform 2 (UniProt P17096),0.042,,-0.043,,,0.022,,,,0
IPP (UniProt Q9Y573),-0.04,-0.192,-0.017,-0.181,,0.025,-0.105,0.179,0.041,-0.035
ITM2B (UniProt Q9Y287),-0.039,0.225,0.02,-0.202,0.026,0.005,0.052,,,0.023
GPN2 (UniProt Q9H9Y4),-0.022,0.089,0.032,0.043,,-0.041,-0.056,-0.241 (active),-0.062,-0.027
GSTM4 (UniProt Q03013),0.006,-0.044,-0.073,-0.026,0.141,0.046,-0.025,-0.109,-0.025,-0.064
ITPRIP (UniProt Q8IWB1),0.218,,-0.16,,,,,,,
HSPA8 (UniProt E9PN89),0.02,,-0.004,,-0.095,0.082,,-0.045,-0.043,-0.055
HSPBAP1 (UniProt Q96EW2),0.064,,-0.098,,-0.079,-0.072,,0.002,0.031,-0.002
ISL2 (UniProt Q96A47),-0.149,,0.003,,0.032,-0.014,,,,0.016
HNRNPM (UniProt M0R019),,0.224,,0.178,,,-0.128,,,
ITPR2 (UniProt Q14571),0.058,,0.163,,,-0.051,,,,0.021
HOMER3 (UniProt Q9NSC5),,,,,-0.078,,,,,
HACE1 (UniProt Q8IYU2),0.033,0.083,0.106,-0.019,0.017,-0.189,-0.174,-0.069,0.055,0.032

Target,log2 fold change (erlotinib),log2 fold change [1],log2 fold change [2],log2 fold change [3],log2 fold change [4],log2 fold change [5],log2 fold change [6],log2 fold change [7],log2 fold change [8],log2 fold change (IRAK-1-4 Inhibitor I)
HYDIN (UniProt Q4G0P3),,-0.022,,0.005,,1.34 (active),0.036,-0.054,0.022,0.712
HMGN5 (UniProt Q5JSK9),,,,,-0.128,,,0.008,-0.076,
KIAA0930 isoform 2 (UniProt Q6ICG6),,-0.004,,-0.067,-0.229,-0.258,0.203,0.099,-0.01,-0.063
GNB4 (UniProt Q9HAV0),-0.017,,0.067,,-0.049,-0.057,,-0.035,-0.005,-0.024
GTPBP6 (UniProt O43824),,0.187,,0.11,,,-0.048,-0.082,0.037,
IRS2 (UniProt Q9Y4H2),0.04,,-0.099,,0.164,0.143,,,,-0.009
"GYPA, A0A2R8Y7F9",,,,,0.066,,,,,
HECW2 (UniProt Q9P2P5),-0.012,0.009,-0.093,0.013,,-0.075,0.023,0.029,-0.118,0.082
HNRNPUL1 (UniProt M0R247),-0.046,,0.079,,-0.049,,,,,
IMPDH2 (UniProt H0Y4R1),,-0.014,,0.023,-0.118,-0.155,-0.029,0.099,0.076,0.037
H3-3A (UniProt P84243),0.038,0.001,0.048,-0.033,-0.055,,0.056,-0.053,-0.315 (active),
HMGN4 (UniProt O00479),0.015,0.238,0.063,-0.056,0.017,0.048,0.293,0.201,-0.044,-0.046
ITGB1BP2 (UniProt Q9UKP3),,0.017,,-0.001,,,0.039,-0.117,0.09,
HNRNPUL2 (UniProt Q1KMD3),-0.006,-0.002,0.02,-0.004,-0.035,-0.006,-0.014,-0.001,-0.022,-0.003
"HNRNPL, A0A3B3ITJ4",,,,,-0.086,,,,,
HNRNPM (UniProt M0QZM1),,0.07,,0.044,0.246,,0.066,0.046,0.086,
JAK3 (UniProt P52333),,0.037,,-0.075,-0.041,,0.23,,,
